From PubChem BioAssay AID1159580 (chemical genetic matrix, 2015)
Out of some 5,500 compounds screened, about 2,000 (36%) were called active. Roughly 18% stayed inconclusive and do not appear here. Rule as the data show it: active = normalized growth mostly below about 0.91 (no sharp cut-off); inconclusive = no clear call, values can overlap the other calls; inactive = mostly above about 0.92. This is one part of the list.

Assay: chemical genetic growth profiling, strain panel (AID 1159580);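 also: tested at 20 µM; growth read once vehicle control cultures reached saturation at 30 °C; 1 = growth at the plate median or of vehicle wells; lower values mean less growth of the strain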
Conditions: growth OD

Measured: normalized growth

COc1cnc(NS(=O)(=O)c2ccc(N)cc2)nc1
inactive: S. cerevisiae deletion strains, locus YJR075W, strain HOC1, active compounds read low 0.978 | S. cerevisiae deletion strains, locus YKL009W, strain mrt4, active compounds read low 0.994 | S. cerevisiae deletion strains, locus YKL068W, active compounds read low 0.983 | S. cerevisiae deletion strains, locus YKL085W, strain MDH1 (second series), active compounds read low 0.971 | S. cerevisiae deletion strains, locus YKL085W, strain MDH1, active compounds read low 0.971 | S. cerevisiae deletion strains, locus YKL160W, strain elf1, active compounds read low 0.999 | S. cerevisiae deletion strains, locus YKL190W, strain CNB1, active compounds read low 0.979 | S. cerevisiae deletion strains, locus YKR001C, strain vps1, active compounds read low 0.964 | S. cerevisiae deletion strains, locus YKR026C, strain gcn3, active compounds read low 1 | S. cerevisiae deletion strains, locus YKR091W, strain srl3, active compounds read low 0.998 | S. cerevisiae deletion strains, locus YLL001W, strain dnm1, active compounds read low 0.966 | S. cerevisiae deletion strains, locus YLL026W, active compounds read low 1 | S. cerevisiae deletion strains, locus YLL041C, strain sdh2, active compounds read low 0.997 | S. cerevisiae deletion strains, locus YLR027C, strain aat2, active compounds read low 1.01 | S. cerevisiae deletion strains, locus YLR039C, strain RIC1, active compounds read low 0.969 | S. cerevisiae deletion strains, locus YLR058C, strain SHM2, active compounds read low 0.976 | S. cerevisiae deletion strains, locus YLR102C, strain apc9, active compounds read low 0.973 | S. cerevisiae deletion strains, locus YLR113W, strain HOG1, active compounds read low 0.989 | S. cerevisiae deletion strains, locus YLR221C, strain rsa3, active compounds read low 0.988 | S. cerevisiae deletion strains, locus YLR258W, strain gsy2, active compounds read low 0.99 | S. cerevisiae deletion strains, locus YLR262C, strain YPT6 (second series), active compounds read low 1.02 | S. cerevisiae deletion strains, locus YLR262C, strain YPT6, active compounds read low 0.96 | S. cerevisiae deletion strains, locus YLR268W, strain sec22, active compounds read low 0.888 | S. cerevisiae deletion strains, locus YLR320W, strain mms22, active compounds read low 0.965 | S. cerevisiae deletion strains, locus YLR330W, strain CHS5, active compounds read low 0.994 | S. cerevisiae deletion strains, locus YLR342W, strain FKS1 (second series), active compounds read low 1.03 | S. cerevisiae deletion strains, locus YLR342W, strain FKS1, active compounds read low 1.01 | S. cerevisiae deletion strains, locus YLR357W, strain rsc2, active compounds read low 0.945 | S. cerevisiae deletion strains, locus YLR370C, strain arc18, active compounds read low 1 | S. cerevisiae deletion strains, locus YLR371W, strain rom2, active compounds read low 0.97 | S. cerevisiae deletion strains, locus YLR384C, strain iki3, active compounds read low 1 | S. cerevisiae deletion strains, locus YLR418C, strain cdc73, active compounds read low 0.99 | S. cerevisiae deletion strains, locus YML016C, strain PPZ1, active compounds read low 0.993 | S. cerevisiae deletion strains, locus YML032C, strain rad52, active compounds read low 0.97 | S. cerevisiae deletion strains, locus YML120C, strain ndi1, active compounds read low 1.02 | S. cerevisiae deletion strains, locus YML124C, strain tub3, active compounds read low 0.979 | S. cerevisiae deletion strains, locus YMR058W, strain fet3, active compounds read low 1 | S. cerevisiae deletion strains, locus YMR078C, strain ctf18, active compounds read low 0.976 | S. cerevisiae deletion strains, locus YMR125W, strain sto1, active compounds read low 0.991 | S. cerevisiae deletion strains, locus YMR129W, active compounds read low 0.985 | S. cerevisiae deletion strains, locus YMR205C, strain PFK2, active compounds read low 0.998 | S. cerevisiae deletion strains, locus YMR223W, strain ubp8, active compounds read low 0.979 | S. cerevisiae deletion strains, locus YMR231W, strain pep5, active compounds read low 0.998 | S. cerevisiae deletion strains, locus YMR307W, strain GAS1, active compounds read low 1.03 | S. cerevisiae deletion strains, locus YNL067W, strain RPL9B, active compounds read low 0.982 | S. cerevisiae deletion strains, locus YNL071W, strain lat1, active compounds read low 1.01 | S. cerevisiae deletion strains, locus YNL183C, strain NPR1, active compounds read low 0.933 | S. cerevisiae deletion strains, locus YNL209W, strain ssb2, active compounds read low 0.997 | S. cerevisiae deletion strains, locus YNL233W, strain BNI4, active compounds read low 1 | S. cerevisiae deletion strains, locus YNL248C, strain rpa49, active compounds read low 0.982 | S. cerevisiae deletion strains, locus YNL250W, strain rad50, active compounds read low 0.982 | S. cerevisiae deletion strains, locus YNL271C, strain bni1, active compounds read low 0.979 | S. cerevisiae deletion strains, locus YNL298W, strain CLA4, active compounds read low 0.965 | S. cerevisiae deletion strains, locus YNL307C, strain MCK1, active compounds read low 0.981 | S. cerevisiae deletion strains, locus YNL322C, strain KRE1 (second series), active compounds read low 0.986 | S. cerevisiae deletion strains, locus YNR049C, strain mso1, active compounds read low 1 | S. cerevisiae deletion strains, locus YNR052C, strain pop2, active compounds read low 0.977 | S. cerevisiae deletion strains, locus YOL006C, strain TOP1, active compounds read low 0.945 | S. cerevisiae deletion strains, locus YOL012C, strain htz1 0.813 | S. cerevisiae deletion strains, locus YOL147C, strain pex11, active compounds read low 0.985 | S. cerevisiae deletion strains, locus YOR001W, strain rrp6, active compounds read low 0.99 | S. cerevisiae deletion strains, locus YOR061W, strain CKA2, active compounds read low 0.962 | S. cerevisiae deletion strains, locus YOR069W, strain VPS5, active compounds read low 0.993 | S. cerevisiae deletion strains, locus YOR070C, strain gyp1, active compounds read low 1.01 | S. cerevisiae deletion strains, locus YOR080W, strain dia2, active compounds read low 0.98 | S. cerevisiae deletion strains, locus YOR083W, strain WHI5, active compounds read low 0.943 | S. cerevisiae deletion strains, locus YOR106W, strain vam3, active compounds read low 0.986 | S. cerevisiae deletion strains, locus YOR136W, strain idh2, active compounds read low 0.987 | S. cerevisiae deletion strains, locus YOR144C, strain elg1, active compounds read low 0.976 | S. cerevisiae deletion strains, locus YOR184W, strain ser1, active compounds read low 0.985 | S. cerevisiae deletion strains, locus YOR231W, strain MKK1, active compounds read low 0.99 | S. cerevisiae deletion strains, locus YOR265W, strain rbl2, active compounds read low 1.02 | S. cerevisiae deletion strains, locus YOR270C, strain vph1, active compounds read low 1.04 | S. cerevisiae deletion strains, locus YOR290C, strain snf2, active compounds read low 0.984 | S. cerevisiae deletion strains, locus YOR316C, strain cot1, active compounds read low 0.958 | S. cerevisiae deletion strains, locus YPL051W, strain arl3, active compounds read low 0.999 | S. cerevisiae deletion strains, locus YPL055C, strain LGE1, active compounds read low 0.949 | S. cerevisiae deletion strains, locus YPL078C, strain atp4, active compounds read low 0.991 | S. cerevisiae deletion strains, locus YPL106C, strain sse1, active compounds read low 0.952 | S. cerevisiae deletion strains, locus YPL240C, strain hsp82, active compounds read low 1 | S. cerevisiae deletion strains, locus YPL256C, strain CLN2, active compounds read low 0.99 | S. cerevisiae deletion strains, locus YPR119W, strain clb2, active compounds read low 0.985 | S. cerevisiae deletion strains, locus YPR141C, strain kar3, active compounds read low 0.96 | S. cerevisiae deletion strains, locus YPR163C, strain tif3, active compounds read low 0.991 | S. cerevisiae deletion strains, locus YPR167C, strain met16, active compounds read low 0.983 | S. cerevisiae deletion strains, strain wtn01, active compounds read low 0.989 | S. cerevisiae strains, strain wild type, active compounds read low 0.983
